Data: PubChem BioAssay (EPA / NIEHS)
The source made the active and inactive calls. The calls were made as follows: active = hit-call score of the fitted dose curve at least 0.9, where 1 is the maximum; inactive = score below 0.9.

Assays:
Details in all cases: mRNA level, 48 h; actives raise or lower the signal
[1] = read-out: Cytochrome P450 (CYP2B6), CYP2B6 (gene 1555); test: LTEA_HepaRG_CYP2B6: Life Technologies and Expression Analysis (LTEA) Assay for Cytochrome P450 (CYP2B6) using HepaRG (AID 2283481)
Outline: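 HepaRG cells plated 48 h, switched to serum-free induction medium, then dosed 48 h (8 points, half-log from 100 uM, 0.5% DMSO). RNA isolated; CYP2B6 expression measured by qRT-PCR; gain or loss fitted relative to DMSO.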

[2] = read-out: Cytochrome P450 2C19 (Homo sapiens) (UniProt P33261); test: LTEA_HepaRG_CYP2C19: Life Technologies and Expression Analysis (LTEA) Assay for CYP2C19 using HepaRG (AID 2283482)
Outline: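 Transcript levels of CYP2C19 were quantified by qRT-PCR after HepaRG cells were treated for 48 hours with test chemicals up to 100 uM (eight half-log concentrations, 0.5% DMSO vehicle). Gain or loss of signal was fitted relative to DMSO.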

[3] = read-out: CYP2C8 (gene 1558); test: LTEA_HepaRG_CYP2C8: Life Technologies and Expression Analysis (LTEA) Assay for CYP2C8 using HepaRG (AID 2283483)
Outline: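 This is a transcriptional endpoint in HepaRG cultures: 48 h exposure, highest concentration 100 uM. CYP2C8 mRNA is quantified by TaqMan qRT-PCR.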

[4] = read-out: CYP2C9 (gene 1559); test: LTEA_HepaRG_CYP2C9: Life Technologies and Expression Analysis (LTEA) Assay for CYP2C9 using HepaRG (AID 2283484)
Outline: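 Eight-point concentration-response (highest 100 uM, half-log dilutions) in HepaRG cells for 48 h; CYP2C9 expression by qRT-PCR normalized to ACTB, GAPDH, POLR2A. Bidirectional fit, DMSO baseline.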

[5] = read-out: CYP2E1 (gene 1571); test: LTEA_HepaRG_CYP2E1: Life Technologies and Expression Analysis (LTEA) Assay for CYP2E1 using HepaRG (AID 2283485)
Outline: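 Readout is qRT-PCR of CYP2E1 mRNA, normalized to three housekeeping genes and fitted bidirectionally against 0.5% DMSO. HepaRG cells were dosed 48 h at eight concentrations, highest 100 uM with half-log dilutions.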

[6] = read-out: CYP4A11 (gene 1579); test: LTEA_HepaRG_CYP4A11: Life Technologies and Expression Analysis (LTEA) Assay for CYP4A11 using HepaRG (AID 2283486)
Outline: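 HepaRG, 48 h chem exposure, 8 conc (100 uM top, half-log), 0.5% DMSO vehicle; qRT-PCR readout, housekeeping-gene normalized; bidirectional curve fit vs DMSO baseline.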

[7] = read-out: Cytochrome P450 3A4 (Homo sapiens) (UniProt P08684); test: LTEA_HepaRG_CYP3A4: Life Technologies and Expression Analysis (LTEA) Assay for CYP3A4 using HepaRG (AID 2283487)
Outline: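 Differentiated HepaRG cells, plated 48 h, then dosed 48 h in serum-free induction medium with 0.5% DMSO, 8 half-log concentrations up to 100 uM, duplicate. CYP3A4 mRNA by qRT-PCR, normalized to ACTB/GAPDH/POLR2A; bidirectional fit versus DMSO.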

[8] = read-out: DNA damage-inducible transcript 3 (DDIT3), DDIT3 (gene 1649); test: LTEA_HepaRG_DDIT3: Life Technologies and Expression Analysis (LTEA) Assay for DNA damage-inducible transcript 3 (DDIT3) using HepaRG (AID 2283488)
Outline: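 Cells are human HepaRG liver cells treated for 48 h with eight half-log concentrations up to 100 uM in 0.5% DMSO. Transcript levels come from qRT-PCR normalized to three housekeeping genes, with activity fitted in both directions relative to vehicle.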

[9] = read-out: Pro-epidermal growth factor (Homo sapiens) (UniProt P01133); test: LTEA_HepaRG_EGF: Life Technologies and Expression Analysis (LTEA) Assay for Epidermal growth factor (EGF) using HepaRG (AID 2283489)
Outline: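 HepaRG, 48 h dosing, 100 uM top, half-log x8, 0.5% DMSO. Readout: TaqMan qRT-PCR (Fluidigm array), housekeeping-normalized. Gain or loss of signal fit vs DMSO.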

[10] = read-out: Early growth response protein 1 (EGR1) transcription factor, EGR1 (gene 1958); test: LTEA_HepaRG_EGR1: Life Technologies and Expression Analysis (LTEA) Assay for Early growth response protein 1 (EGR1) transcription factor using HepaRG (AID 2283490)
Outline: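 EGR1 expression change in human HepaRG after 48 h chemical exposure, assessed by housekeeping-normalized qRT-PCR; concentration-response up to 100 uM, fitted in both directions against DMSO controls.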

[11] = read-out: Ezrin (EZR), EZR (gene 7430); test: LTEA_HepaRG_EZR: Life Technologies and Expression Analysis (LTEA) Assay for Ezrin (EZR) using HepaRG (AID 2283491)
Outline: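 EZR transcript levels came from Fluidigm qRT-PCR and were normalized to three housekeeping genes after 48 h chemical exposure of HepaRG cells. Dosing used an 8-point half-log series with a 100 uM top concentration in 0.5% DMSO, tested in duplicate; both directions were fitted versus vehicle.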

[12] = read-out: Cytochrome P450 3A7 (Homo sapiens) (UniProt P24462); test: LTEA_HepaRG_CYP3A7: Life Technologies and Expression Analysis (LTEA) Assay for CYP3A7 using HepaRG (AID 2283492)
Outline: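 Human HepaRG liver cells, 48 h post-plating, switched to serum-free induction medium and exposed in duplicate for 48 h. Dosing: 100 uM top, half-log dilutions, 8 points, 0.5% DMSO vehicle. Read-out: CYP3A7 mRNA, gain or loss fitted against DMSO baseline.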

[13] = read-out: CYP3A5 (gene 1577); test: LTEA_HepaRG_CYP3A5: Life Technologies and Expression Analysis (LTEA) Assay for CYP3A5 using HepaRG (AID 2283493)
Outline: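 Human HepaRG hepatic cells receive 48 h chemical treatment at eight concentrations (half-log steps from 100 uM) in 0.5% DMSO. Expression of CYP3A5 is quantified by Fluidigm qRT-PCR and normalized to three reference genes.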

[14] = read-out: Fatty Acid-Binding Protein 1 (FABP1), FABP1 (gene 2168); test: LTEA_HepaRG_FABP1: Life Technologies and Expression Analysis (LTEA) Assay for Fatty Acid-Binding Protein 1 (FABP1) using HepaRG (AID 2283494)
Outline: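 Values reflect bidirectional concentration-response fitting of FABP1 mRNA change against 0.5% DMSO controls. Human HepaRG cultures received eight half-log doses (top 100 uM) for 48 h; expression quantified by TaqMan qRT-PCR with housekeeping-gene normalization.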

[15] = read-out: Cytochrome P450 4A22 (Homo sapiens) (UniProt Q5TCH4); test: LTEA_HepaRG_CYP4A22: Life Technologies and Expression Analysis (LTEA) Assay for Cytochrome P450 4A22 (CYP4A22) using HepaRG (AID 2283495)
Outline: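 Readout is CYP4A22 transcript induction or loss, quantified by qRT-PCR and normalized to ACTB, GAPDH and POLR2A. Human HepaRG cells receive test chemicals for 48 h at eight half-log concentrations from 100 uM in 0.5% DMSO.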

[16] = read-out: Glutathione S-Transferase (GSTA2), GSTA2 (gene 2939); test: LTEA_HepaRG_GSTA2: Life Technologies and Expression Analysis (LTEA) Assay for Glutathione S-Transferase (GSTA2) using HepaRG (AID 2283497)
Outline: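 Oxidative-stress marker GSTA2 is quantified by TaqMan qRT-PCR in HepaRG cultures treated 48 h across an eight-point range to 100 uM. Expression is normalized to endogenous controls and compared with 0.5% DMSO vehicle.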

[17] = read-out: Glutamate-cysteine ligase catalytic (GCLC), GCLC (gene 2729); test: LTEA_HepaRG_GCLC: Life Technologies and Expression Analysis (LTEA) Assay for Glutamate-cysteine ligase catalytic (GCLC) using HepaRG (AID 2283498)
Outline: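 Oxidative-stress marker GCLC is measured as mRNA change in human HepaRG liver cells after 48 h chemical treatment in 0.5% DMSO, eight concentrations from 100 uM. Activity is fitted bidirectionally against vehicle.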

[18] = read-out: growth arrest and DNA damage 45 (GADD45G), GADD45G (gene 10912); test: LTEA_HepaRG_GADD45G: Life Technologies and Expression Analysis (LTEA) Assay for growth arrest and DNA damage 45 (GADD45G) using HepaRG (AID 2283499)
Outline: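 Gain or loss of GADD45G mRNA, quantified by TaqMan qRT-PCR against three housekeeping genes, is fitted in both directions relative to 0.5% DMSO. Human HepaRG cultures receive test chemical for 48 h at up to 100 uM.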

[19] = read-out: Glutamate-cysteine ligase regulatory (GCLM), GCLM (gene 2730); test: LTEA_HepaRG_GCLM: Life Technologies and Expression Analysis (LTEA) Assay for Glutamate-cysteine ligase regulatory (GCLM) using HepaRG (AID 2283500)
Outline: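 Endpoint is GCLM transcript level by qRT-PCR, normalized to three housekeeping genes, after 48 h chemical exposure of human HepaRG cells (0.5% DMSO vehicle, top 100 uM, half-log dilutions). Fitting was bidirectional relative to DMSO.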

[20] = read-out: Cytochrome P450 7A1 (Homo sapiens) (UniProt P22680); test: LTEA_HepaRG_CYP7A1: Life Technologies and Expression Analysis (LTEA) Assay for Cytochrome P450 7A1 (CYP7A1) using HepaRG (AID 2283496)
Outline: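 HepaRG, 48 h exposure, 8-pt half-log series from 100 uM, 0.5% DMSO vehicle, duplicates. Readout: TaqMan qRT-PCR mRNA vs three housekeeping genes; bidirectional curve fit against DMSO baseline.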

Measured: AC50

Sequence of Cytochrome P450 3A4 (Homo sapiens) (P08684 whole entry, looked up): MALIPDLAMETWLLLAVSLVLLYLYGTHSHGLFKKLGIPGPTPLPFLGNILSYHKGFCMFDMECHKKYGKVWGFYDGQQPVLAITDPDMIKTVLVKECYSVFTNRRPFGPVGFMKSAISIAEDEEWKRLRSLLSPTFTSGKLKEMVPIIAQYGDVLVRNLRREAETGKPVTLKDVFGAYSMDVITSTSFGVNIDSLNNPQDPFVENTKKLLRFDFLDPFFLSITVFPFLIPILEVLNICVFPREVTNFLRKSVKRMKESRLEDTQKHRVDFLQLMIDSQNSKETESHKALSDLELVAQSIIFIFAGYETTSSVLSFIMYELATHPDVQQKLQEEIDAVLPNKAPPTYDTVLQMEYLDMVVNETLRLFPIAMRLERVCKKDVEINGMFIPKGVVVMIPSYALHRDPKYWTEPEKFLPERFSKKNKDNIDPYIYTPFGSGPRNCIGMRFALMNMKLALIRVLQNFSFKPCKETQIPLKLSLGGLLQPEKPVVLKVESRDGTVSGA
Sequence of Cytochrome P450 3A7 (Homo sapiens) (P24462 whole entry, looked up): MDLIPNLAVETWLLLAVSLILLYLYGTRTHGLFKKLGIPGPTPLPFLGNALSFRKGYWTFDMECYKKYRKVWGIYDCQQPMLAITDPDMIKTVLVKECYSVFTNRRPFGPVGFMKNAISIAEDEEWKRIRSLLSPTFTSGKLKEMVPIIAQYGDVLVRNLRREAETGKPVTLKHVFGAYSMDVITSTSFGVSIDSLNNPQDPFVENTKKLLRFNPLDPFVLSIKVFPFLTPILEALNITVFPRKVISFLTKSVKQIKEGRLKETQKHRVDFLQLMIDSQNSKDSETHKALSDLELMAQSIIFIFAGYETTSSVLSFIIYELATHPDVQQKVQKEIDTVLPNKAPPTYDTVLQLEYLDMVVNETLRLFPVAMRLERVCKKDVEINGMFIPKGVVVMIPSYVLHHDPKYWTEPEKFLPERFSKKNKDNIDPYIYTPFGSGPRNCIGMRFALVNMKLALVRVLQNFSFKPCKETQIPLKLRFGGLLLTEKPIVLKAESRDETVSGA
Sequence of Cytochrome P450 2C19 (Homo sapiens) (P33261 whole entry, looked up): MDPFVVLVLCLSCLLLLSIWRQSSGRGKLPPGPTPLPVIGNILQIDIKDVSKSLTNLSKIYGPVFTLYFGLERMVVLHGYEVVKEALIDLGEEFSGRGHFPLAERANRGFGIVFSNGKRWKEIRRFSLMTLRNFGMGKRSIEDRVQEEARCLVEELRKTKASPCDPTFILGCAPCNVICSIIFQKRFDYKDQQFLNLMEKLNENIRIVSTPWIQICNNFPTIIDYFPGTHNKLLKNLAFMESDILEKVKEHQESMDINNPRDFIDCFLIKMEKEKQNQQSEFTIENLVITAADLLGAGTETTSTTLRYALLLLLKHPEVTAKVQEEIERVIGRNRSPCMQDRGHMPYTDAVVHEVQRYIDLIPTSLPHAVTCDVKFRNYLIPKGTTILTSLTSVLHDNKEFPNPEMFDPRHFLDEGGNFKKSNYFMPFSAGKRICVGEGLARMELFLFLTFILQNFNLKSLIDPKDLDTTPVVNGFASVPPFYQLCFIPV

CCCC(=NOCC)C1=C(O)CC(CC(C)SCC)CC1=O (centres undefined)
active: [1] 46.2 µM | [2] 29.6 µM | [5] 50.2 µM | [7] 28.4 µM
inactive: [3] | [4] | [6] | [8] | [9] | [10] | [11] | [12] | [13] | [14] | [15] | [16] | [17] | [18] | [19]

Cc1ccc(N=CN(C)C=Nc2ccc(C)cc2C)c(C)c1
inactive: [2] | [3] | [4] | [5] | [6] | [7] | [8] | [9] | [10] | [11] | [12] | [13] | [14] | [15] | [20] | [16] | [17] | [18] | [19]
active: [1] 30.3 µM

CS(=O)(=O)c1ccc(C(=O)C2C(=O)CCCC2=O)c([N+](=O)[O-])c1
inactive: [1] | [2] | [3] | [4] | [5] | [6] | [7] | [8] | [9] | [10] | [11] | [12] | [13] | [14] | [15] | [16] | [17] | [18] | [19]

C=CCOC(=O)C(C)(C)OC(=O)c1cc(-n2c(=O)cc(C(F)(F)F)n(C)c2=O)ccc1Cl
inactive: [2] | [3] | [4] | [5] | [6] | [8] | [9] | [10] | [11] | [13] | [14] | [15] | [16] | [17] | [18] | [19]
active: [1] 6.65 µM | [7] 16.6 µM | [12] 11 µM

CCCCC(O)(Cn1cncn1)c1ccc(Cl)cc1Cl (centres undefined)
inactive: [9] | [11] | [13] | [17] | [19]
active: [1] 80.1 µM | [2] 83.2 µM | [3] 78.5 µM | [4] 73.8 µM | [5] 46.4 µM | [6] 59 µM | [7] 85.6 µM | [8] 77.4 µM | [10] 69.2 µM | [14] 79.6 µM | [15] 67.8 µM | [16] 73.2 µM | [18] 15.8 µM

CN=C=S
inactive: [1] | [2] | [3] | [4] | [5] | [6] | [7] | [8] | [9] | [10] | [11] | [13] | [14] | [15] | [20] | [16] | [17] | [18] | [19]
